According to PubChem BioAssay (Tox21):
Results filed as inconclusive are left out. The source made the active and inactive calls. Unless noted, calls come from the whole dose curve; as a rule, active = well fitted curve in the direction sought with a large enough effect in the repeat runs; inconclusive = weak or mixed curves; inactive = no such curve, though single readings can be large; an effect the other way counts as inactive or inconclusive.

What was measured:
[1] = qHTS assay to identify small molecule antagonists of the estrogen related receptor (ERR) signaling pathway - cell viability counter screen (AID 1224818); note: potency is the fitted concentration of half-maximal effect
How it was run: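 Fluorescence from CellTiter-Fluor, read 30 min after reagent addition at 37 C, measured viability of ERR cells exposed to compounds for 17.5 h. Cells had settled 6 h before dosing.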

[2] = qHTS assay to identify small molecule agonists of the estrogen related receptor (ERR) signaling pathway (AID 1224820)
How it was run: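 Following a 6 h settling period, 2,000 ERR cells per well receive DMSO-dissolved compounds by pin tool and incubate 18 h at 37 C; agonist activity is scored from One-Glo luminescence read 30 min post-addition.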

[3] = tested on: estrogen-related receptor alpha (ERRalpha) with PGC-1alpha coactivator, human; assay: qHTS assay to identify small molecule antagonists of the estrogen related receptor signaling pathway with the pleiotropic PPARgamma coactivator (PGC) (AID 1224821; calls by dose curve; note: nearly all actives have a fitted effect of over 50% in size; note: potency is the fitted concentration of half-maximal effect)
How it was run: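 Screening used NTP's PGC/ERR cells, dosed via pin tool with compound in DMSO alongside positive and negative controls. After 18 h at 37 C, One-Glo reagent sat 30 min at room temperature before luminescence detection.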

[4] = qHTS assay to identify small molecule antagonists of the estrogen related receptor signaling pathway with the pleiotropic PPARgamma coactivator (PGC) cell viability counter screen (AID 1224822; note: potency is the fitted concentration of half-maximal effect)
How it was run: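 Fluorescence read-out of CellTiter-Fluor after 30 min at 37 C; PGC/ERR cells, 2,000 per well, had been exposed to DMSO-dissolved compounds for 17.5 h following a 6 h pre-incubation.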

[5] = qHTS assay to identify small molecule agonists of the estrogen related receptor signaling pathway with the pleiotropic PPARgamma coactivator (PGC) (AID 1224823); note: potency is the fitted concentration of half-maximal effect
How it was run: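 In this quantitative high-throughput screen, an 18 h, 37 C treatment of PGC/ERR cells with compounds in DMSO preceded a One-Glo luminescence read taken after 30 min at room temperature.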

Measured: Potency

COc1ccc(-c2cc(=O)c3c(O)c(OC)c(OC)cc3o2)cc1O
inactive: all assays above

Cc1nn(-c2ccccc2)c(C)c1/C=N/N1CCN(Cc2ccccc2)CC1
not listed: [5]
inactive: all other assays above

CC(=O)NC[C@H]1CN(c2ccc(N3CCOCC3)c(F)c2)C(=O)O1
inactive: all assays above

O=c1[nH]c(=S)[nH]c(-c2ccccc2)c1Cc1c(O)ccc2ccccc12
inactive: all assays above

Nc1nc2ccc(Cl)cc2c2nc(-c3ccco3)nn12
inactive: all assays above

O=c1cc(O)cc(/C=C/c2ccc(O)c(O)c2)o1
inactive: all assays above

CC#CCOC(=O)c1c(C)nc2sc3c(c2c1N)CCC(O)C3 (centres undefined)
inactive: all assays above

COc1ccc(CCn2nnnc2C2(c3ccc(C)cc3)CC2)cc1
inactive: all assays above

O=C1c2c(O)cc(O)cc2OC(c2ccc(O)c(O)c2)C1O (centres undefined)
not listed: [5]
inactive: all other assays above

CCCCCCCC/C=C\CCCCCCCC(=O)NCCO
not listed: [5]
inactive: all other assays above

COc1cccc(OC)c1OCCNCC1COc2ccccc2O1 (centres undefined)
inactive: all assays above

CCCn1c(=O)c2c(ncn2C)n(CCC)c1=O
inactive: all assays above

c1ccc2c(c1)CCC[C@H]2Nc1nc2ccccc2[nH]1
inactive: all assays above

CC1(C)CCC(NC(=O)[C@@H](N)CCC(=O)O)CC1
inactive: all assays above

CNC(=O)[C@H]1O[C@@H](n2cnc3c(NCc4cccc(I)c4)ncnc32)[C@H](O)C1O (some centres undefined)
active: [5] 0.944 µM
inactive: all other assays above

CN1CCN(c2nc3cc(C(F)(F)F)ccc3n3cccc23)CC1
inactive: all assays above

NCC(O)C1CCCCCCC1 (centres undefined)
inactive: all assays above

O=C1C2C=CC=CC2=NC(=S)N1CCN1CCC(=C(c2ccc(F)cc2)c2ccc(F)cc2)CC1 (centres undefined)
active: [3] 25.6 µM
inactive: [1] | [2] | [5]

Cc1cccc(-c2[nH]ncc2-c2ccc3ncccc3n2)n1
active: [3] 1.44 µM
inactive: all other assays above

CCCCCCCCc1ccc(-c2ccc(C(=O)O)cc2)cc1
inactive: all assays above

O=C(Nc1nc2ccccc2n1CCN1CCOCC1)c1cccc([N+](=O)[O-])c1
not listed: [4]
inactive: all other assays above

COc1ccccc1N1CCN(CCN(C(=O)C2CCCCC2)c2ccccn2)CC1
inactive: [1] | [2] | [4]

c1ccc2c(c1)CC(N1CCN(c3cccc4c3OCCO4)CC1)C2
inactive: all assays above

CN1CCC2(CCN3CCc4c(oc5ccccc45)C3C2)N(C)C1=O (centres undefined)
not listed: [3]
inactive: all other assays above

C[C@]12C=CC(=O)C=C1CC[C@@H]1C2=CC[C@]2(C)[C@@H](C(=O)CN3CCN(c4cc(N5CCCC5)nc(N5CCCC5)n4)CC3)CC[C@@H]12
not listed: [3]
inactive: all other assays above

OC[C@H]1O[C@@H](n2cnc3cncnc32)[C@H](O)[C@@H]1O
inactive: [1] | [2] | [5]
active: [3] 15 µM

O=c1cc(N2CCOCC2)oc2c(-c3ccccc3)cccc12
not listed: [3]
inactive: all other assays above

CC[n+]1c(/C=C/C=C2/N(C)c3ccccc3C2(C)C)sc2ccccc21
active: [1] 9.08 µM | [3] 0.492 µM | [4] 3.9 µM
inactive: [2] | [5]
